{
  "source": "PubChem BioAssay (NCATS)",
  "note": "Inconclusive results are not listed. Where a call stands in place of a potency, no number is given. Calls of active or inactive are those of the source. The call rests on the fitted dose curve; in most records, active means well fitted inhibition curve with a large enough effect; inconclusive means small, poorly fitted or top-dose-only effect; inactive means flat fitted curve, though single readings scatter.",
  "data": [
    {"test_system": "SC27B", "assay": "qHTS profiling for inhibitors of Plasmodium falciparum proliferation (AID 504749); further: nearly all actives have a fitted effect of over 60% in size", "settings": "P. falciparum in erythrocytes, SYBR Green DNA, 72 h; series mostly up to 28.7 µM", "how_it_was_run": "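SYBR Green fluorescence of parasite DNA, read after lysis and overnight dark incubation, measured growth over 72 h in erythrocyte culture at 0.3% parasitemia and 2.5% hematocrit. Data normalised to DMSO and 0.29 uM artemisinin, with plate-drift correction.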", "values": [
      {"smiles": "CCC(=O)c1ccc(O)cc1", "Potency": "inactive"},
      {"smiles": "Cc1cc(CC(=O)O)n(C)c1C(=O)c1ccc(Cl)cc1", "Potency": "inactive"},
      {"smiles": "CC12CCC(CC1)C(C)(C)O2", "Potency": "inactive"},
      {"smiles": "COc1cc(C(=O)N2CCOCC2)cc(OC)c1OC", "Potency": "inactive"},
      {"smiles": "CCCOC(=O)c1ccccc1", "Potency": "inactive"},
      {"smiles": "OCC(O)CN1CCN(c2ccccc2)CC1", "note": "(stereo unspecified)", "Potency": "inactive"},
      {"smiles": "O=C1NS(=O)(=O)c2ccccc21", "Potency": "inactive"},
      {"smiles": "CC(=O)Oc1ccc(C2(c3ccc(OC(C)=O)cc3)C(=O)Nc3ccccc32)cc1", "Potency": "inactive"},
      {"smiles": "CC(=O)Nc1ccc(/C=N/NC(N)=S)cc1", "Potency": "inactive"},
      {"smiles": "O=C(O)CC(O)C(=O)O", "note": "(stereo unspecified)", "Potency": "inactive"},
      {"smiles": "O=C(CCCN1CCN(c2ccccn2)CC1)c1ccc(F)cc1", "Potency": "inactive"},
      {"smiles": "CC1=C(/C=C/C(C)=C/C=C/C(C)=C/C(=O)O)C(C)(C)CCC1", "Potency": "inactive"},
      {"smiles": "Nc1nc2c(ncn2CCC(CO)CO)c(=O)[nH]1", "Potency": "inactive"},
      {"smiles": "O=C(O)c1ccccn1", "Potency": "inactive"},
      {"smiles": "Nc1ncnc2c1ncn2[C@@H]1O[C@H](CO)[C@@H](O)[C@H]1O", "Potency": "inactive"},
      {"smiles": "Cn1c(=O)c2c(ncn2CC2OCCO2)n(C)c1=O", "Potency": "inactive"},
      {"smiles": "NC(CSCC(=O)O)C(=O)O", "note": "(stereo unspecified)", "Potency": "inactive"},
      {"smiles": "O=C(O)c1ccccc1O", "Potency": "inactive"},
      {"smiles": "CCCCCCCCCCCCOS(=O)(=O)O", "Potency": "inactive"},
      {"smiles": "CCCCC(CC)COC(=O)c1ccccc1O", "note": "(stereo unspecified)", "Potency": "inactive"},
      {"smiles": "CC(O)CN(CCN(CC(C)O)CC(C)O)CC(C)O", "note": "(stereo unspecified)", "Potency": "inactive"},
      {"smiles": "Cc1ncc(COP(=O)(O)O)c(C=O)c1O", "Potency": "inactive"},
      {"smiles": "CC[C@@]1(c2ccccc2)NC(=O)N(C)C1=O", "Potency": "inactive"},
      {"smiles": "[O-][n+]1cccc(CO)c1", "Potency": "inactive"},
      {"smiles": "Oc1cccc(O)c1", "Potency": "inactive"},
      {"smiles": "CCn1cc(C(=O)O)c(=O)c2cnc(N3CCNCC3)nc21", "Potency": "inactive"}
    ]}
  ]
}
